According to PMC12136788:
Numbering of substitutions follows the chain as printed. In all, about 24,000 sequences were measured (“enrichment r”: median about 0.99, highest 2% from about 3.7 on). Many of the other results were omitted from the sample, so the highest values are more common in it than they were.

T1: UNK ZnF1-3 (human, UniProt Q9C0B0 31-174)
T1 sequence: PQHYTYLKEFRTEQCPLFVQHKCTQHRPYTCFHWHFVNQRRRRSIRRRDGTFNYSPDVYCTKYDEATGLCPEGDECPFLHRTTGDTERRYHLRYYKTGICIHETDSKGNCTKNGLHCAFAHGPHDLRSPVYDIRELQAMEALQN

B1: chr17:57737884:57737885:+_ENSG00000141367_ENST00000269122|hu_mus|motif|central (ssRNA)
RNA: GGGAGUUCUACAGUCCGACGAUCGUUUCCCUGGGCGAAGAGAGCAUUAAAUUUCCGGGCAAAGAGUUCUUCAGCACCAGCGGAGUUGUUCCGCACAGCCAUUCUCAGAGCCAAGUCAGGAUUUUGUAGGACAUUGGUGAUAUACAACAGAGGAUUGAGCAUCA
B2: chr3:101400026:101400027:-_ENSG00000114391_ENST00000394077|hu_mus|FALSE|FALSE (ssRNA)
RNA: GGGAGUUCUACAGUCCGACGAUCCUACCACACUAGCGUUUCCCACCAACUCUGGGGGCAGAGACCUUCACAGGCUUCACAAUCUUUUGUUUAGGUGCUGCCUUUGUGGGGGCCUUGGCAGCAGCCAUUGCUGUCUUCUUUGAUCAACAGAGGAUUGAGCAUCA
B3: chr2:48026839:48026840:+_ENSG00000116062_ENST00000540021|hu_hu|hu_hu_hu_mus_False|18_58 (ssRNA)
RNA: GGGAGUUCUACAGUCCGACGAUCAUAGUGAGCCACUAGCGUCCUAAAUCUGGAACAGUGGCGGUCAUCCGAAAACUGACCUAUGAAAAACUUGCCCAGUGAAGUGUCCACAAAGCACACACCAUAUACACGAGUGUGACCAGACAACAGAGGAUUGAGCAUCA
B4: chr5:32794366:32794367:+_ENSMUSG00000014956_ENSMUST00000015100|mus_mus|FALSE|FALSE (ssRNA)
RNA: GGGAGUUCUACAGUCCGACGAUCAGAAGAGAGCCAGCUAUCCAAGGCUUGUCAAAAAGGAUUCUCAUGUUCUGUGAAUCUAAAAACAAACAAACAACAAAAACCCCAAAAAACAAAACCAAUGCAGGUGAGGGUAAUACCAGACAACAGAGGAUUGAGCAUCA
B5: chr5:67446008:67446009:+_ENSMUSG00000037736_ENSMUST00000038188|mus_mus|motif|central (ssRNA)
RNA: GGGAGUUCUACAGUCCGACGAUCGCCCCCAAGGGUAAGUAACACAAAUGUCUCCGGGAAUACAGUAUAUAUUAUCAGACGGGUGUCUUUGCAUUAAAAAAAAAAAAAGUUAUAGUUCAGAGUCAGAACUCGCUGGGGUAUCUACAACAGAGGAUUGAGCAUCA
B6: 35171164_35172336_3352_CDS_ENSMUSG00000029104_ENSMUST00000080036|mouse|control|control (ssRNA)
RNA: GGGAGUUCUACAGUCCGACGAUCGGGGGCACUCGCUGCUAGCAAGUUUCCAGCCAAAAUCAAGGCAUCCUGAUGGGCUGAGAGAUCCAGUGGGAACCAAGCUGAUGAAAGCAAGGUGAGAAUCAUGGAGGCCAUCCCAACAGUCAACAGAGGAUUGAGCAUCA
B7: chr2:202488911:202488912:-_ENSG00000155755_ENST00000286196|hu_mus|hu_hu_hu_mus_False|8_98 (ssRNA)
RNA: GGGAGUUCUACAGUCCGACGAUCAUUGAAACAUUUUCAUAAUAUUGCAGUAGCAUUUCAGCAUUAUGUAACAAAAGCUCAAUUGUAAAUACAUGUAUCUUAUAAAAAUACACUUAAAAACACGAGUAAAAAUGGGAGGCGCCACAACAGAGGAUUGAGCAUCA
B8: chr10:70744696:70744697:+_ENSG00000165732_ENST00000354185|hu_hu|motif|central (ssRNA)
RNA: GGGAGUUCUACAGUCCGACGAUCUUAAAUUAGAAAAUAUUUUCUUUGUAGAAAAUAGUAAAAAUUAUAACAUUUACCAAGCGGACCCAACAAGUUCAUUUAAACCAAAAAGUAGCUAAAUACAUUAUACAUUUAUAAAUACAGCAACAGAGGAUUGAGCAUCA
B9: chr5:67446008:67446009:+_ENSMUSG00000037736_ENSMUST00000038188|mus_mus|FALSE|FALSE (ssRNA)
RNA: B5 RNA with G80U, G81A
B10: chr1:182620099:182620100:+_ENSMUSG00000058729_ENSMUST00000085803|mus_mus|motif|central (ssRNA)
RNA: GGGAGUUCUACAGUCCGACGAUCAACAACAAAGCUUUUAUAAAUUAUGAUAAAUUAAAAUAUUUAUUAUUAUAAUUGAUCGGUAGAACCAUGUCCCACUGUCAGUAUAUGAAACAUACACUUAAGUCCGUGUUUCCCAUCUGUCAACAGAGGAUUGAGCAUCA
B11: chr16:23113652:23113653:+_ENSMUSG00000022884_ENSMUST00000115341|mus_mus|FALSE|FALSE (ssRNA)
RNA: GGGAGUUCUACAGUCCGACGAUCCCACAAGUAUAUUAUUAAAUGAUAGAGAACAUCUAAUACAACCAUUUCUACAUAACUAGUAAAUGAAUUUCUAAGAAAAAAAGAUUUUACAGACCCCAUCUUUUAUACCCACCCCCAACACAACAGAGGAUUGAGCAUCA
B12: chr15:91426070:91426071:+_ENSG00000140564_ENST00000268171|hu_mus|FALSE|FALSE (ssRNA)
RNA: GGGAGUUCUACAGUCCGACGAUCGGCAGCCAUGGGAAGGGCAGGGUGGGUGUGGGCAUGAGAAGGUCAAGGGUCCAGCUGCUACCCCCAUUAAAAAUACAAAAAAAAAAAAAAAAAAGAAUCAGCAUCUAAAGUGAAUAAUCACAACAGAGGAUUGAGCAUCA
B13: chr4:95690885:95690886:+_ENSMUSG00000028572_ENSMUST00000156910|mus_mus|mus_mus_mus_hu_False|78_88 (ssRNA)
RNA: GGGAGUUCUACAGUCCGACGAUCUUUAGAAAAUGUUAAAUACCAUGAGCAUGCUAAGUAAUUUUAAUAUUUUAUUUUACCAGAAGUCACAGGCAAGCAGACACUACAAGAAUAUAUGAAAAUGAAACUCAACAAUAUAACUGUCAACAGAGGAUUGAGCAUCA
B14: 131763144_131763264_1223_3pUTR_ENSMUSG00000079037_ENSMUST00000091288|mouse|control|control (ssRNA)
RNA: GGGAGUUCUACAGUCCGACGAUCUCACCUUGUACUCUGGGUACAAGUCAGGGGAUACACCAGUAUUUAUUCACUAGACCAAAACAAAGCCCCAACUAGCCAGCAGUUAUUUGGUGUUAUAUUCUUAUUGGCCCGGUGUUAGCACAACAGAGGAUUGAGCAUCA
B15: chr7:108213676:108213677:+_ENSG00000128590_ENST00000249356|hu_hu|FALSE|FALSE (ssRNA)
RNA: GGGAGUUCUACAGUCCGACGAUCUCCAUGAAAUCUAUUUUCAGUCUGUACUGUAUGCUGAUUGGUAGAGUCAAAACCACUAAAAGAAAACAUUUUCUCCAUAUCUUCAAACAUGUCAUCAAAUAAUCCACCUCCAAAAGAAAACAACAGAGGAUUGAGCAUCA

Target: T1, UNK ZnF1-3
Assay: nsRBNS (natural sequence RNA bind-n-seq); RBNS binding buffer (assumed for nsRBNS): 25 mM Tris pH 7.5, 150 mM KCl, 3 mM MgCl2, 0.01% Triton X-100, 500 ug/ml BSA, 20 U/ml SUPERase-In, 4 C; UNK is unkempt and MSI1 is Musashi-1; names of the RNAs are library labels; protein concentration not given here; high values mean tight binding

| Binder | binding signal |
| --- | --- |
| B1 | 2.06 enrichment R |
| B2 | 0.756 enrichment R |
| B3 | 1.26 enrichment R |
| B4 | 1.31 enrichment R |
| B5 | 3.48 enrichment R |
| B6 | 1.2 enrichment R |
| B7 | 0.677 enrichment R |
| B8 | 3.65 enrichment R |
| B9 | 5.07 enrichment R |
| B10 | 7.41 enrichment R |
| B11 | 3.96 enrichment R |
| B12 | 19.6 enrichment R |
| B13 | 3.29 enrichment R |
| B14 | 0.474 enrichment R |
| B15 | 1.22 enrichment R |
